Test results reported in PubChem BioAssay (EPA / NIEHS).
“And” between values parts separate entries of the source, which are not always exact repeats. Identical values can stand only once. The source holds several records for some structures; these can differ, active in one and inactive in another. The source made the active and inactive calls. The calls were made as follows: active = hit-call score of the fitted dose curve at least 0.9, where 1 is the maximum; inactive = score below 0.9.

Assays:
[1] = ATG_ISRE_CIS: Attagene CIS-FACTORIAL HepG2 Assay for human Interferon Regulatory Factor 1 (IRF1) binding to an Interferon-Stimulated Response Element (ISRE) (AID 2282948); settings: HepG2 ISRE cis-reporter (Attagene), mRNA transcription readout; actives raise or lower the signal
Summary of the method: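 Transiently transfected HepG2 cells carrying cis-element reporter units, dosed 24 hours. Reporter mRNA quantified by RT-PCR, fluorescent primer extension, HpaI digestion and capillary electrophoresis. Bidirectional fitting relative to DMSO.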

[2] = ATG_M_32_CIS: Attagene CIS-FACTORIAL HepG2 Assay for M32 Transcription Factor (Internal Marker) (AID 2282949); settings: HepG2 Attagene cis-factorial M32 reporter, mRNA; actives raise or lower the signal;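 also: background control marker of the multiplexed CIS panel rather than a real target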
Summary of the method: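 HepG2 cells transiently transfected with multiplexed cis-regulated reporter units, dosed 24 h. Reporter mRNA quantified by RT-PCR, 6-FAM labelling, HpaI digestion and capillary electrophoresis; bidirectional fit vs DMSO.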

[3] = ATG_M_06_CIS: Attagene CIS-FACTORIAL HepG2 Assay for M06 Transcription Factor (Internal Marker) (AID 2282950); settings: HepG2 Attagene CIS-FACTORIAL M06 internal marker reporter; actives raise or lower the signal
Summary of the method: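 Measured 24 h post-dosing in transiently transfected HepG2 cells, this internal-marker endpoint reports reporter mRNA via RT-PCR with fluorescent primer extension and capillary electrophoresis. DMSO served as negative control and baseline for bidirectional fitting.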

[4] = biological target: Hypoxia-inducible factor 1-alpha (Homo sapiens) (UniProt Q16665); test: ATG_HIF1a_CIS: Attagene CIS-FACTORIAL HepG2 Assay for human Hypoxia Inducible Factor 1 (HIF1A) (AID 2282951); settings: HepG2 Attagene cis-factorial HIF1a reporter transcription; actives raise or lower the signal
Summary of the method: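 Activity is fitted in both directions relative to DMSO. Reporter transcripts are read by RT-PCR, fluorescent primer extension and capillary electrophoresis after 24 h chemical treatment. The cells are HepG2 carrying transiently transfected cis-element-driven reporter units responding to endogenous factors.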

[5] = biological target: Hepatocyte nuclear factor 6 (Homo sapiens) (UniProt Q9UBC0); test: ATG_HNF6_CIS: Attagene CIS-FACTORIAL HepG2 Assay for human Hepatocyte Nuclear Factor 6 (HNF6) (AID 2282952); settings: HepG2 Attagene cis-factorial HNF6 reporter transcription; actives raise or lower the signal
Summary of the method: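 Transiently transfected HepG2 cells expressing cis-regulated reporter transcription units were exposed to chemical for 24 h in a 24-well format. Reporter transcript abundance was determined by fluorescence capillary electrophoresis.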

[6] = biological target: Heat shock factor protein 1 (Homo sapiens) (UniProt Q00613); test: ATG_HSE_CIS: Attagene CIS-FACTORIAL HepG2 Assay for human Heat Shock Transcription Factor 1 (HSE) (AID 2282953); settings: HepG2 HSE cis-reporter, Attagene RNA transcription; actives raise or lower the signal
Summary of the method: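 Reporter mRNA induction in HepG2 is measured 24 h after dosing, using transiently transfected multiplexed cis-regulated reporter units. Signal comes from capillary electrophoresis of labelled RT-PCR products, with DMSO as negative control.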

[7] = ATG_MRE_CIS: Attagene CIS-FACTORIAL HepG2 Assay for human Metal Responsive Element (MRE) (AID 2282954); settings: HepG2 MRE cis-reporter transcription, Attagene multiplex; actives raise or lower the signal
Summary of the method: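 Transient MRTU transfection of HepG2 (FuGene 6); 24 h dosing; total RNA → oligo(dT) RT, PCR, 6-FAM primer extension, HpaI cut, CE. Bidirectional fit vs DMSO.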

[8] = biological target: Paired box protein Pax-6 (Homo sapiens) (UniProt P26367); test: ATG_Pax6_CIS: Attagene CIS-FACTORIAL HepG2 Assay for human Paired Box 6 (PAX6) (AID 2282956); settings: HepG2 CIS-FACTORIAL PAX6 reporter transcription, RNA readout; actives raise or lower the signal
Summary of the method: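 HepG2 cells transiently transfected with cis-promoter-driven multiplexed reporter units sensing endogenous transcription factor activity; 24 h chemical exposure. Reporter mRNA quantified by RT-PCR, 6-FAM labelling, HpaI digestion and capillary electrophoresis; bidirectional fit versus DMSO baseline.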

[9] = ATG_PXRE_CIS: Attagene CIS-FACTORIAL HepG2 Assay for human Pregnane X Receptor Element (PXRE) (AID 2282957); settings: HepG2 Attagene CIS-FACTORIAL PXRE reporter, mRNA; actives raise or lower the signal
Summary of the method: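 Cis-element reporter mRNA in human hepatoma HepG2 cells is measured 24 h post-dosing by RT-PCR, primer-extension labeling and capillary electrophoresis; gain or loss of signal is fitted relative to DMSO.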

[10] = ATG_RORE_CIS: Attagene CIS-FACTORIAL HepG2 Assay for human RAR-related Orphan Receptor Element (RORE) (AID 2282959); settings: HepG2 Attagene cis-factorial RORE reporter, mRNA; actives raise or lower the signal
Summary of the method: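 RORE reporter transcripts reflecting endogenous factor activity were read after 24 h compound exposure of transfected HepG2 cells, using reverse transcription, PCR, fluorescent labelling and capillary electrophoresis sizing. Gain or loss fitted against DMSO.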

[11] = ATG_Sox_CIS: Attagene CIS-FACTORIAL HepG2 Assay for human SRY-box transcription factor (SOX) (AID 2282960); settings: HepG2 Attagene cis-factorial SOX reporter, mRNA; actives raise or lower the signal
Summary of the method: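 Reporter transcripts, measured by RT-PCR and capillary electrophoresis of labelled fragments, report endogenous SOX transcription factor activity. Transiently transfected human HepG2 cells receive chemical for 24 h; changes in either direction are fitted relative to DMSO.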

[12] = biological target: Transcription factor Sp1 (Homo sapiens) (UniProt P08047); test: ATG_Sp1_CIS: Attagene CIS-FACTORIAL HepG2 Assay for human Specificity Protein 1 (Sp1) (AID 2282961); settings: HepG2 Sp1 cis-reporter transcription, actives raise or lower the signal
Summary of the method: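 Read-out is reporter transcript level, measured by RT-PCR and fluorescent capillary electrophoresis after 24 h chemical treatment. System: transiently transfected HepG2 cells reporting endogenous transcription factor activity; gain or loss fitted against DMSO baseline.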

[13] = ATG_SREBP_CIS: Attagene CIS-FACTORIAL HepG2 Assay for human Sterol Regulatory Element Binding (SREBP) (AID 2282962); settings: HepG2 Attagene cis-factorial SREBP reporter, mRNA; actives raise or lower the signal
Summary of the method: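 HepG2 cells transiently transfected with multiplexed cis-promoter reporter units sensing endogenous transcription factors; reporter mRNA measured 24 h after dosing by RT-PCR, 6-FAM labeling, HpaI digestion and capillary electrophoresis. Bidirectional fit versus DMSO.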

[14] = biological target: Signal transducer and activator of transcription 3 (Homo sapiens) (UniProt P40763); test: ATG_STAT3_CIS: Attagene CIS-FACTORIAL HepG2 Assay for human Signal Transducer and Activator of Transcription 3 (STAT3) (AID 2282963); settings: HepG2, Attagene cis-factorial STAT3 reporter transcription; actives raise or lower the signal
Summary of the method: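 Endogenous STAT3-responsive cis-element activity was read in transiently transfected HepG2 cells after 24 h treatment. Reporter transcripts were quantified via RT-PCR and capillary electrophoresis, with DMSO as negative control and bidirectional curve fitting.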

[15] = ATG_TA_CIS: Attagene CIS-FACTORIAL HepG2 Assay for human TA Basal Promoter (AID 2282964); settings: HepG2 Attagene CIS-factorial TA basal promoter reporter; actives raise or lower the signal
Summary of the method: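 Cis-factorial format in HepG2: reporters report endogenous factors, not chimeric Gal4 fusions. After 24 h treatment, reporter transcripts were measured by RT-PCR-capillary electrophoresis fluorescence, analysed bidirectionally versus DMSO.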

[16] = ATG_TCF_b_cat_CIS: Attagene CIS-FACTORIAL HepG2 Assay for human T-Cell-Factor with beta-catenin (TCF/b-cat) (AID 2282965); settings: HepG2 TCF/beta-catenin cis-reporter transcription, actives raise or lower the signal
Summary of the method: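 Measured: reporter mRNA in HepG2 transiently transfected with cis-promoter reporter units, 24 h after chemical addition. Fitting was bidirectional, DMSO as negative control.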

[17] = ATG_TAL_CIS: Attagene CIS-FACTORIAL HepG2 Assay for human TAL Basal Promoter (AID 2282966); settings: HepG2 Attagene cis-factorial TAL promoter reporter; actives raise or lower the signal;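 also: background control endpoint measuring basal TAL promoter reporter mRNA not a specific factor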
Summary of the method: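 In this cell-based multiplex, HepG2 liver cells bearing cis-promoter reporter constructs are dosed for 24 hours. Total RNA is reverse-transcribed and amplified, labelled fragments are sized by capillary electrophoresis, and signal changes are fitted bidirectionally versus DMSO.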

[18] = ATG_TGFb_CIS: Attagene CIS-FACTORIAL HepG2 Assay for human Transforming Growth Factor (TGF) (AID 2282967); settings: HepG2 Attagene CIS TGFb reporter, mRNA transcription; actives raise or lower the signal
Summary of the method: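 Multiplexed cis-reporter HepG2 system, 24 h treatment; mRNA induction read by fluorescence after RT-PCR and CE; DMSO negative control, bidirectional curve fitting.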

[19] = ATG_PBREM_CIS: Attagene CIS-FACTORIAL HepG2 Assay for human Phenobarbital-responsive Enhancer Module (PBREM) (AID 2282955); settings: HepG2 PBREM cis-reporter, Attagene multiplexed transcription; actives raise or lower the signal
Summary of the method: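 Endogenous transcription factor activity was read from reporter transcripts in transiently transfected human HepG2 liver cells after 24 h dosing. RT-PCR products were fluorescently labelled, HpaI-cut and sized by capillary electrophoresis; activity fitted bidirectionally against DMSO baseline.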

[20] = ATG_PPRE_CIS: Attagene CIS-FACTORIAL HepG2 Assay for human Peroxisome Proliferator-activated Response Element (PPRE) (AID 2282958); settings: HepG2 PPRE cis-element reporter, Attagene transcription factor profiling; actives raise or lower the signal
Summary of the method: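 Endogenous PPRE-driven transcription is measured in HepG2 cells carrying transfected multi-reporter constructs. Reporter transcripts are quantified by RT-PCR, HpaI digestion and capillary electrophoresis 24 h after dosing. DMSO baseline, bidirectional fit.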

Measured: AC50

Transcription factor Sp1 (Homo sapiens), sequence (P08047 whole entry, looked up): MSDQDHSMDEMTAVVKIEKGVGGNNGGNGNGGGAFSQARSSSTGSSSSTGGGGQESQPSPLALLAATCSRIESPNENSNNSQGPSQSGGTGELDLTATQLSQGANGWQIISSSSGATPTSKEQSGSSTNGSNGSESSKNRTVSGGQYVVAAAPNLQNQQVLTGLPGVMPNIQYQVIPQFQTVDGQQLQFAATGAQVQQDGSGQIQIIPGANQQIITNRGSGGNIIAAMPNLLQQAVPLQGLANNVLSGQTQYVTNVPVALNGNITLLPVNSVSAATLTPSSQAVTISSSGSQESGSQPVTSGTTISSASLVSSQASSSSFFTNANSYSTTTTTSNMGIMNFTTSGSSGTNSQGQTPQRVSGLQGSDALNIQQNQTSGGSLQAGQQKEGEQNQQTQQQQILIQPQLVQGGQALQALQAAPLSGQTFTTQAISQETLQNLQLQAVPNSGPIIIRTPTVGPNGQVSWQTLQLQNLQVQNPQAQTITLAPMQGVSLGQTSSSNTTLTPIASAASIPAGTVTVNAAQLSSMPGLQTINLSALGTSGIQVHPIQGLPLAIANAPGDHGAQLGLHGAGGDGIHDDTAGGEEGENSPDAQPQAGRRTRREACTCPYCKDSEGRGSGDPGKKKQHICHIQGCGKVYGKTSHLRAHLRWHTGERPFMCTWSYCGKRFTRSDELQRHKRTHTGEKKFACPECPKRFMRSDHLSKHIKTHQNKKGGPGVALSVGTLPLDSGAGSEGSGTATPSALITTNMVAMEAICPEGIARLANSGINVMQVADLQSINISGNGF
Hypoxia-inducible factor 1-alpha (Homo sapiens), sequence (Q16665 whole entry, looked up): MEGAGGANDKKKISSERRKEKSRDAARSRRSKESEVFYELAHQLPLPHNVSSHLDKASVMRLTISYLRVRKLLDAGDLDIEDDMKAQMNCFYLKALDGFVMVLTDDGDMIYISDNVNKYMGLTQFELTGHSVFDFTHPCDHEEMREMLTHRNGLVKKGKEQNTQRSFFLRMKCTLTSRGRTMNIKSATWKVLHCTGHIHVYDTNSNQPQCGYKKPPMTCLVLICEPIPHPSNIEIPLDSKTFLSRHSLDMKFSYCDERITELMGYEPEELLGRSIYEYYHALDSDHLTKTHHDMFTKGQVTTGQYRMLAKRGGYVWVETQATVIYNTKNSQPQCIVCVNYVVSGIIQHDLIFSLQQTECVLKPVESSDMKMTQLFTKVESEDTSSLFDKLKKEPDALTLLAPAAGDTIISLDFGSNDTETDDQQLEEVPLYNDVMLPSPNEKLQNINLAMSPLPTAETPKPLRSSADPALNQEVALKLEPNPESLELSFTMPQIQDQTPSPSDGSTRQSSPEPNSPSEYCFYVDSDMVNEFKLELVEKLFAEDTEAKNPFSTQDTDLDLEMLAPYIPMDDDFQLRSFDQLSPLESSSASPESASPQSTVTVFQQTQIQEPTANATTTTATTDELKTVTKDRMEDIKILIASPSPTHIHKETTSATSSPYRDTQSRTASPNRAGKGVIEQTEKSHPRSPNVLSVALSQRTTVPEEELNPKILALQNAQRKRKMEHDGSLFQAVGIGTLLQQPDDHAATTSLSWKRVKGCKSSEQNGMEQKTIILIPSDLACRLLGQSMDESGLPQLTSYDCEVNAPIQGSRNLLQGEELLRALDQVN
Heat shock factor protein 1 (Homo sapiens), sequence (Q00613 whole entry, looked up): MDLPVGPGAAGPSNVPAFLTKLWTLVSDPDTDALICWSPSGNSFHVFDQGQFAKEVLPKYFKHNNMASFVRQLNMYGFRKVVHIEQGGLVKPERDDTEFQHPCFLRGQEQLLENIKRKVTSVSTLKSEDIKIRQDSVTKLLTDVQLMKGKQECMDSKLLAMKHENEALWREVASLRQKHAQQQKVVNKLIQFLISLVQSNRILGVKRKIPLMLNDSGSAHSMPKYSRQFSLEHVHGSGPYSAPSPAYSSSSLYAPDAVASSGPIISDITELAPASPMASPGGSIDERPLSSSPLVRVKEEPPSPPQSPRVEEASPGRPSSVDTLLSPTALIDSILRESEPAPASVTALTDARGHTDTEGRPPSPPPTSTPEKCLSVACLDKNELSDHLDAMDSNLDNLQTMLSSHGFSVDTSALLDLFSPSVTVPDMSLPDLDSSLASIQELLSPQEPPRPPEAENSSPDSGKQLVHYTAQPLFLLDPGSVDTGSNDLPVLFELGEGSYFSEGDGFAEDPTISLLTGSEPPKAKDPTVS
Hepatocyte nuclear factor 6 (Homo sapiens), sequence (Q9UBC0 whole entry, looked up): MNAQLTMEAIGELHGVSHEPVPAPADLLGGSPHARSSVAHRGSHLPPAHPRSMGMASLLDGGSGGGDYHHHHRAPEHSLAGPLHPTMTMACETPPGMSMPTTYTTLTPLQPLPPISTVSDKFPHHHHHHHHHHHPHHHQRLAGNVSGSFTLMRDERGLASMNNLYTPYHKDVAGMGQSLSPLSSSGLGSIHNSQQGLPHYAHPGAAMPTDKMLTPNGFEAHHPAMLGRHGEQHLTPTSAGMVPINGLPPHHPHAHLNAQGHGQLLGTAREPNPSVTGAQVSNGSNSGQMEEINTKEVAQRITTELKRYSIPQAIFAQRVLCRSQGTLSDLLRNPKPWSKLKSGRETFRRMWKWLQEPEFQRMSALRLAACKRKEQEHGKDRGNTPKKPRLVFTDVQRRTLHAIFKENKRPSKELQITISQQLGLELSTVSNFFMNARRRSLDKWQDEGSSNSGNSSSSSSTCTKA
Paired box protein Pax-6 (Homo sapiens), sequence (P26367 whole entry, looked up): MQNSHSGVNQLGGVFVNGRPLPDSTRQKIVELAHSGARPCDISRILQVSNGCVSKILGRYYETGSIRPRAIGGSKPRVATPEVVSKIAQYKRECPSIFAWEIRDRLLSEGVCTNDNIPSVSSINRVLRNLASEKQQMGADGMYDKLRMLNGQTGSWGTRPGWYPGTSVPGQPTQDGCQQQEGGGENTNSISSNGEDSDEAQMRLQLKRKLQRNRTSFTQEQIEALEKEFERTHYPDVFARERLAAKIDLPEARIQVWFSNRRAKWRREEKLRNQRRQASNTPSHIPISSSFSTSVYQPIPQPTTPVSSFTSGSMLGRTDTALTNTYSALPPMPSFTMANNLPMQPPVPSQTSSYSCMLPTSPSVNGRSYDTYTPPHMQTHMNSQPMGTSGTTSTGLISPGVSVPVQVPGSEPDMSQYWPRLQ
Signal transducer and activator of transcription 3 (Homo sapiens), sequence (P40763 whole entry, looked up): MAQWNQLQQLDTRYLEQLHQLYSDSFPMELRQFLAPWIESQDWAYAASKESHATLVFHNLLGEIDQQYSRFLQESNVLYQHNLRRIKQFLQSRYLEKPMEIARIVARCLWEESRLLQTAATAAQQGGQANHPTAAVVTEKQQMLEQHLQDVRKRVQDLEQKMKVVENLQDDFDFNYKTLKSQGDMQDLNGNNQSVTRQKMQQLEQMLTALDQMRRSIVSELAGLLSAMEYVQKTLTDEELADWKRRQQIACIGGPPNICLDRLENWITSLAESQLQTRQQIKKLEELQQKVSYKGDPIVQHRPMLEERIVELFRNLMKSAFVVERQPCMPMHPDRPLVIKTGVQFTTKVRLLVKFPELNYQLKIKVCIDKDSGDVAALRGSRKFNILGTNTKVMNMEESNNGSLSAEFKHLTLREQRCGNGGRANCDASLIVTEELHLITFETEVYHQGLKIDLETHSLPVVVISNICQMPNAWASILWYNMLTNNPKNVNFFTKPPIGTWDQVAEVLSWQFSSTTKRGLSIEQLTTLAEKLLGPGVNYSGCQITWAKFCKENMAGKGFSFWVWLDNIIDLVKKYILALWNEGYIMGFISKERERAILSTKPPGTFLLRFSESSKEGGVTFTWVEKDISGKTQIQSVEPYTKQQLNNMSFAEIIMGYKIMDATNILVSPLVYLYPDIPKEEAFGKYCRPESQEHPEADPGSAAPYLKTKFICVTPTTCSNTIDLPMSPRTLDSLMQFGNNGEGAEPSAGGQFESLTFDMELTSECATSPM

CC1CCC(CO)CC1 (centres undefined)
not listed: [19] | [20]
inactive: all other assays above

O=C(NO)c1ccccc1
inactive: [2] | [3] | [4] | [6] | [7] | [8] | [9] | [10] | [11] | [13] | [14] | [15] | [18]
active: [1] 44.4 µM [middle of 4 runs] | [15] 76.7 µM | [16] 18.9 µM [middle of 4 runs] | [17] 75.5 µM [middle of 4 runs] | [18] 27.5 µM and 26.7 µM

CCC(C)c1ccccc1O (centres undefined)
active: [9] 27.4 µM and 30.9 µM | [16] 164 µM
inactive: [1] | [2] | [3] | [4] | [6] | [7] | [19] | [8] | [20] | [10] | [12] | [13] | [14] | [15] | [16] | [17] | [18]

c1cc2cccc3c4cccc5cccc(c(c1)c23)c54
not listed: [5]
inactive: all other assays above

O=S(=O)(O)C(F)(F)C(F)(F)C(F)(F)C(F)(F)C(F)(F)C(F)(F)C(F)(F)C(F)(F)C(F)(F)C(F)(F)F
active: [9] 83.7 µM and 40.3 µM | [18] 132 µM and 31.7 µM
not listed: [5] | [11] | [19]
inactive: all other assays above

CCOC(=O)c1nc(C(Cl)(Cl)Cl)n(-c2ccc(Cl)cc2Cl)n1
inactive: [3] | [4] | [8] | [20] | [14] | [16]
active: [1] 53.2 µM | [2] 63.9 µM | [5] 160 µM | [6] 65.8 µM | [7] 74.7 µM | [9] 2.06 µM | [10] 167 µM | [12] 54.6 µM | [13] 27.7 µM | [15] 173 µM | [17] 118 µM | [18] 27.8 µM

CC(O)COc1ccccc1 (centres undefined)
inactive: [1] | [2] | [3] | [4] | [6] | [7] | [19] | [8] | [9] | [20] | [10] | [11] | [12] | [13] | [14] | [15] | [16] | [17] | [18]
active: [9] 59.5 µM
